PubChem BioAssay (NCATS)
Results filed as inconclusive are left out. Calls of active or inactive are those of the source. Unless noted, calls follow the shape of the dose curve; as a rule, active = well fitted curve in the direction sought with a large enough effect; inconclusive = small, poorly fitted or top-dose-only effect, or another doubt; inactive = no such curve, though single readings can be large; an effect the other way counts as inactive or inconclusive.

Columns and labels:
[1] = qHTS for differential inhibitors of proliferation of Plasmodium falciparum line 7G8 (AID 1815);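 also: parasite growth measured after three days of incubation; plate controls were vehicle wells for no effect and reference inhibitor wells for full effect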
[2] = qHTS for differential inhibitors of proliferation of Plasmodium falciparum line GB4 (AID 1816); conditions: Potency: Plasmodium falciparum GB4 proliferation inhibition;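 also: parasite growth measured after 72 h incubation; 0% = vehicle DMSO and -100% = reference inhibitor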
[3] = qHTS for differential inhibitors of proliferation of Plasmodium falciparum line 3D7 (AID 1876);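 also: parasite growth measured after three days of culture; 0% = vehicle wells and -100% = reference inhibitor wells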
[4] = qHTS for differential inhibitors of proliferation of Plasmodium falciparum line D10 (AID 1877);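 also: parasites grown with compound for 72 h before DNA staining; plate controls were vehicle wells for no effect and reference inhibitor wells for full effect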
[5] = qHTS for differential inhibitors of proliferation of Plasmodium falciparum line Dd2 (AID 1882); conditions: Potency: Plasmodium falciparum Dd2 proliferation inhibition;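 also: series mostly up to about 29 µM; compound exposure of 72 h on infected erythrocytes; plate controls were DMSO vehicle for no effect and 0.29 µM artemisinin for full effect; nearly all actives have a fitted effect of over 65% in size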
Method in brief: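 SYBR Green I DNA fluorescence read-out, ex 485/em 535 nm. Signals were normalized to 0.29 uM artemisinin and DMSO wells, then corrected using vehicle-only plates flanking each stack. Parasite growth ran 72 h in erythrocytes before lysis.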

[6] = qHTS for differential inhibitors of proliferation of Plasmodium falciparum line W2 (AID 1883); conditions: Potency: Plasmodium falciparum W2 proliferation inhibition;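 also: parasites grown with compound for 72 h before lysis and staining; 0% = vehicle wells and -100% = control inhibitor wells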
[7] = qHTS for differential inhibitors of proliferation of Plasmodium falciparum line HB3 (AID 1886); conditions: Potency: Plasmodium falciparum HB3 proliferation inhibition;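 also: parasites grown with compound for 72 h before SYBR Green readout; plate controls were vehicle for no effect and reference inhibitor for full effect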
[8] = qHTS Assay for Modulators of Human Peripheral Myelin Protein 22 (PMP22) Expression/Activity (AID 1967; active = well fitted curve in the direction sought with a large enough effect in the signal ratio; the % refers to the signal ratio;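 also: 0% = untreated cells and 100% end not stated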)
Method in brief: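 MSC80 mouse Schwann cells stably carrying Pmp22 promoter–green click beetle luciferase plus EF-alpha–red luciferase control were dosed for 24h at 37 °C. Dual-colour luminescence was filter-overlap corrected; %Activity came from green/red ratio versus untreated cells.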

[9] = molecular target: Ferritin light chain (Equus caballus) (UniProt P02791); test: qHTS Validation Assay for Identification of Novel General Anesthetics (AID 2323); also: series mostly up to about 77 µM; % is scaled to controls: 0 for no effect and ±100 for the full control effect
Method in brief: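 Competitive displacement of profluorescent 1-aminoanthracene (1-AMA, 50% saturated solution in PBS) from 10 uM horse-spleen apoferritin. Compounds incubated 10 min at room temperature; fluorescence read at 380 nm excitation/535 nm emission, normalized to free 1-AMA and complex, fitted with four-parameter Hill equation.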

[10] = molecular target: ATP-dependent DNA helicase Q1 (Homo sapiens) (UniProt P46063); test: qHTS Validation Assay for Inhibitors of RecQ-Like Dna Helicase 1 (RECQ1) (AID 2353);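 also: plate controls were DMSO vehicle for no effect and enzyme-free control for full effect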
Method in brief: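 50 nM RECQ1T1 preincubated 15 min with compound in Tris pH 8.0 buffer with MgCl2, DTT, Tween-20 and 2.5 ug/ml poly(dI-dC); started with 200 nM TAMRA/BHQ-2 forked duplex and 2 mM ATP. Unwinding read as fluorescence (525/598 nm), two reads 2 h apart.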

[11] = molecular target: RecQ-like DNA helicase BLM (Homo sapiens) (UniProt P54132); test: qHTS Validation Assay for Inhibitors of Bloom's syndrome helicase (BLM) (AID 2364);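 also: plate controls were DMSO vehicle for no effect and enzyme-free control for full effect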
Method in brief: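 BLM 50 nM in 25 mM Tris-HCl pH 8.0, 5 mM NaCl, 2 mM MgCl2, 1 mM DTT, 0.01% Tween-20, 2.5 ug/ml poly(dI-dC); 15 min cpd preinc, RT. Start: 200 nM forked DNA + 2 mM ATP (final). TAMRA read, 2 reads 2 h apart.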

[12] = Quantitative high throughput screen for delayed death inhibitors of the malarial parasite plastid, 96 hour incubation (AID 488745); also: series mostly up to about 29 µM; % is scaled to controls: 0 for no effect and ±100 for the full control effect; nearly all actives have a fitted effect of over 70% in size
Method in brief: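 P. falciparum carrying an integrated firefly luciferase reporter, grown in erythrocytes (2% hematocrit, 0.1% parasitemia final) in RPMI 1640/0.5% Albumax, was exposed to compound for 96 h (two generations) at 37 C, 5% CO2. Luminescence decrease indicated growth inhibition.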

[13] = Quantitative high throughput screen for delayed death inhibitors of the malarial parasite plastid, 48 hour incubation (AID 488752); also: % is scaled to controls: 0 for no effect and ±100 for the full control effect; nearly all actives have a fitted effect of over 65% in size
Method in brief: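 Erythrocytes infected with P. falciparum carrying an integrated firefly luciferase reporter (2% hematocrit, 0.1% parasitemia final) were exposed to compounds in RPMI 1640/0.5% Albumax for 48 h at 37 C, 5% CO2. Growth inhibition was scored as reduced luminescence.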

[14] = molecular target: M-phase phosphoprotein 8 (Homo sapiens) (UniProt Q99549); test: qHTS Validation Assay for Inhibitors for MPP8 Chromodomain Interactions with Methylated Histone Tails (AID 488949);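 also: AlphaScreen signal from MPP8 chromodomain bound to biotinylated H3K9me3 peptide; top concentration of the series differs between compounds; % is scaled to controls: 0 for no effect and ±100 for the full control effect; nearly all actives have a fitted effect of over 55% in size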
Method in brief: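 MPP8 (50 nM) was preincubated with biotinylated H3(1-18)K9me3 peptide (50 nM) in PBS pH 7.4, 0.01% Tween-20 for 30 min at room temperature, then with compounds for 30 min; binding was detected by AlphaScreen.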

[15] = molecular target: Transient receptor potential cation channel subfamily V member 1 (Homo sapiens) (UniProt Q8NER1); test: HTS Assay for Compounds that Act as Enhancers of the Vanilloid Receptor 1 (AID 488979); also: 0% is about no effect
Method in brief: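 TRPV1-expressing cells loaded with Fluo-8 calcium dye; compounds added and calcium influx read kinetically for 3 min (agonist phase), then capsaicin at EC20 added and read 2 min more for enhancement. Fluorescence ex 480/em 520 nm.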

[16] = molecular target: Thyrotropin receptor (Homo sapiens) (UniProt P16473); test: qHTS Assay for Antagonists of the Thyroid Stimulating Hormone Receptor (AID 488980); also: series mostly up to about 58 µM; 0% is about no effect
Method in brief: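 HEK293 cells transfected with human TSHR, suspended in HEPES-buffered HBSS with 70 uM RO 20-1724, were treated with compounds plus TSH at EC80 (4 nM final). cAMP was measured by competitive HTRF (cryptate anti-cAMP antibody, cAMP-d2 acceptor).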

[17] = molecular target: Thyrotropin-releasing hormone receptor (Homo sapiens) (UniProt P34981); test: qHTS for Small Molecule Agonists and Allosteric Enhancers of Human TRH Receptor: Validation Screen for Agonists (AID 493127;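 active = calcium activation more than 3 SD above the typical response in the agonist read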;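 also: intracellular calcium rise by fluo-8 fluorescence before TRH EC20 addition; 0% is about no effect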); conditions: TRH receptor agonist cell assay; at 2 µM; active compounds read high
Method in brief: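 TRHR-expressing cells were plated overnight in serum-containing medium, then loaded with fluo-8 calcium dye at room temperature for 30 min–1.5 h. After a 10 s baseline, compound was pin-transferred and calcium fluorescence (ex 480/em 530) read kinetically for agonist response.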

[18] = Validation screen for small molecules that induce DNA re-replication in SW480 colon adenocarcinoma cells (AID 504364); also: 0% is about no effect
Method in brief: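 SW480 cells seeded at 250 per well were exposed to compound or DMSO for 48 hr at 37 C, 5% CO2, then stained with Hoechst for 40 min. DNA content per nucleus was imaged (405 nm ex, 500-530 nm em).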

[19] = molecular target: DNA dC->dU-editing enzyme APOBEC-3G (Homo sapiens) (UniProt Q9HC16); test: qHTS for inhibitors of Vif-A3G interactions: Validation (AID 588379); also: 0% is about no effect
Method in brief: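 HeLa cells stably expressing Vif and A3G-eYFP, 700 cells/well, incubated overnight at 37 deg C, then exposed to compound overnight at 37 deg C. Inhibition of Vif-mediated degradation read as increased yellow fluorescence (Ex 488/Em 500-530) by laser-scanning cytometry.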

[20] = molecular target: Voltage-gated inwardly rectifying potassium channel KCNH2 (Homo sapiens) (UniProt Q12809); test: qHTS Assay for Small Molecule Inhibitors of the Human hERG Channel Activity (AID 588834);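 also: top concentration of the series differs between compounds; % is scaled to controls: 0 for no effect and ±100 for the full control effect; lower thallium flux fluorescence means stronger hERG block; nearly all actives have a fitted effect of over 50% in size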
Method in brief: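 U2OS cells transduced with hERG via BacMam (MOI ~100), plated 2000/well, loaded with FluxOR thallium dye, compound ~10 min, then stimulation buffer; fluorescence decrease read kinetically; AC50 from Hill fits.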

[21] = system: Zika virus NS2B-NS3 protease; test: Primary screen GU AMC qHTS for Zika virus inhibitors (AID 1347154);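 also: 0% = no-inhibitor control and -100% = no-enzyme control; nearly all actives have a fitted effect of over 70% in size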
Method in brief: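 Unlinked Zika NS2B hydrophilic domain/NS3 protease domain noncovalent complex (25 nM final) in 10 mM Tris-HCl pH 8.0, 0.01% Tween 20, with AMC peptide substrate. Fluorescence (ex 340, em 450 nm) change over 15 min, room temperature; percent inhibition fitted to 4-parameter Hill equation.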

Sequence of ATP-dependent DNA helicase Q1 (Homo sapiens) (P46063 whole entry, looked up): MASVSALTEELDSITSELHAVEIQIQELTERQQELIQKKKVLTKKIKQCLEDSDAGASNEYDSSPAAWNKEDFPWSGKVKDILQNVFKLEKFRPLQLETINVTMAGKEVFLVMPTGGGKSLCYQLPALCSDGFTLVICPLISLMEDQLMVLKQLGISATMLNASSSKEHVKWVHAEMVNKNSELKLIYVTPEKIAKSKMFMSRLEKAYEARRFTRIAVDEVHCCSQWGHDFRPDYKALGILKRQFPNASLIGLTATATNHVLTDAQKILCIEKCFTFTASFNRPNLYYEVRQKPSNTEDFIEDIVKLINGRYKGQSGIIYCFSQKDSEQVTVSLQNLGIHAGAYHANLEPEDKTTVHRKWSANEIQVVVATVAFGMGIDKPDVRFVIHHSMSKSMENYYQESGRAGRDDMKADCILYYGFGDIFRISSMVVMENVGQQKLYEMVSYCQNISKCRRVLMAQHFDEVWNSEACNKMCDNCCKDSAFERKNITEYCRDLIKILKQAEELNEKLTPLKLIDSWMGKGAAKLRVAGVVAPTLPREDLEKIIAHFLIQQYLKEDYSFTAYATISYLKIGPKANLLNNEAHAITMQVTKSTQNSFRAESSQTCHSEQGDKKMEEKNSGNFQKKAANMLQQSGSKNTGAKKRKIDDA
Sequence of Thyrotropin-releasing hormone receptor (Homo sapiens) (P34981 whole entry, looked up): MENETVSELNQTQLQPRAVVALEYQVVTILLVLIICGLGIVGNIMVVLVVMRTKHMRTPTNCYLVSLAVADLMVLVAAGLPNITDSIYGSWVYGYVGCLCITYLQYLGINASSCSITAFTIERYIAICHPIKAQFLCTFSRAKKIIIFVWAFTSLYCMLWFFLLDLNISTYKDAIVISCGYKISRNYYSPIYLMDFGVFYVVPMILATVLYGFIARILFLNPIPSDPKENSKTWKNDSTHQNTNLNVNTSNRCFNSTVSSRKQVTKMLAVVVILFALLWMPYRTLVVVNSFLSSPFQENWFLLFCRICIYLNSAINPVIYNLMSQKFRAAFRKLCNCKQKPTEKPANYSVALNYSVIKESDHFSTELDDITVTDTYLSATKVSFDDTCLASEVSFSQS
Sequence of Voltage-gated inwardly rectifying potassium channel KCNH2 (Homo sapiens) (Q12809 whole entry, looked up): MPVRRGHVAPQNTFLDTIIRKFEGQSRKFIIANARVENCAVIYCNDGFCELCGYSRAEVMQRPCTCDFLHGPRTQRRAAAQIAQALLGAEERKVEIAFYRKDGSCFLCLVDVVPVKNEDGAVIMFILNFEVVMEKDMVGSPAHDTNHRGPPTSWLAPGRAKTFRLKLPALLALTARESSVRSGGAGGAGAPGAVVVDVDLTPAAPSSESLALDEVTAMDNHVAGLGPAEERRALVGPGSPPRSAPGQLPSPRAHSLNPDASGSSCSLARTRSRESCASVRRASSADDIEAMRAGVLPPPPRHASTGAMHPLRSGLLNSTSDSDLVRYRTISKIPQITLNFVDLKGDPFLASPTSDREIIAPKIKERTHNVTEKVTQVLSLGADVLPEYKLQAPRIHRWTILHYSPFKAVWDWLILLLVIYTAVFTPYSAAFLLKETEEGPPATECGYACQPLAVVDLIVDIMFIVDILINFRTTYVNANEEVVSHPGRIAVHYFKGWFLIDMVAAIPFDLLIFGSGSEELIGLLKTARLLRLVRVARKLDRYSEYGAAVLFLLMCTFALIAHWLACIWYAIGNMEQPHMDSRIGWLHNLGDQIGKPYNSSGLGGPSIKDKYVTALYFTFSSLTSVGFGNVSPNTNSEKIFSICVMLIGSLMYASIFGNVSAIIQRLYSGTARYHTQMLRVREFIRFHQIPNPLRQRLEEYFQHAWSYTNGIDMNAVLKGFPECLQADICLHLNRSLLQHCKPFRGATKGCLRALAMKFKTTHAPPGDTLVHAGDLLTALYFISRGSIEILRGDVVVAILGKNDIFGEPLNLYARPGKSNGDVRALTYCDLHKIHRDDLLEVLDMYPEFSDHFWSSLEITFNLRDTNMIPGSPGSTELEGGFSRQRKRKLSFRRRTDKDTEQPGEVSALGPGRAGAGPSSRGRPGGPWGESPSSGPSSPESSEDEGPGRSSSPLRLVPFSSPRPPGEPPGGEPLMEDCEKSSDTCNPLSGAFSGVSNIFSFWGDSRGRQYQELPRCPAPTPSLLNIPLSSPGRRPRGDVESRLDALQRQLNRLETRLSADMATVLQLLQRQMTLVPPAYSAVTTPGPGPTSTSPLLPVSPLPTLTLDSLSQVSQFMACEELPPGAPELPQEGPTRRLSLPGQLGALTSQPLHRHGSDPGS
Sequence of Thyrotropin receptor (Homo sapiens) (P16473 whole entry, looked up): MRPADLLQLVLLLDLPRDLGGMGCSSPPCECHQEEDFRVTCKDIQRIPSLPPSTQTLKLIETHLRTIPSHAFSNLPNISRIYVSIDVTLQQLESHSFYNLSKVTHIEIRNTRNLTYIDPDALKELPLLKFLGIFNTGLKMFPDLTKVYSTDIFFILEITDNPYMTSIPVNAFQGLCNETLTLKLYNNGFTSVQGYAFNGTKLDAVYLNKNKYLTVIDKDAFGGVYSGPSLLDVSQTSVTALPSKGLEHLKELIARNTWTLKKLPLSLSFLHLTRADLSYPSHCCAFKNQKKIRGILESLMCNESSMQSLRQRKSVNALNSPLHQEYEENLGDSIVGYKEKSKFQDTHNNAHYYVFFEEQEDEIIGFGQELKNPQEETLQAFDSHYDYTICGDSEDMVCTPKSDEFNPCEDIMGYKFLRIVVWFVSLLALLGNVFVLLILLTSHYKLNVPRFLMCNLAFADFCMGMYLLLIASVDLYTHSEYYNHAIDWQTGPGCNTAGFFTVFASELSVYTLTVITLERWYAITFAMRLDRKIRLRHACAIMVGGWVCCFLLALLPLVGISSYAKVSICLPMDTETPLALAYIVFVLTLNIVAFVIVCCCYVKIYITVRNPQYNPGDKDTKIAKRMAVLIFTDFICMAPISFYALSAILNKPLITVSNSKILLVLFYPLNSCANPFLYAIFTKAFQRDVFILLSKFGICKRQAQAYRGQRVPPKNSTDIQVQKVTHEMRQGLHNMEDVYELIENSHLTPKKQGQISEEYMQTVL
Sequence of M-phase phosphoprotein 8 (Homo sapiens) (Q99549 whole entry, looked up): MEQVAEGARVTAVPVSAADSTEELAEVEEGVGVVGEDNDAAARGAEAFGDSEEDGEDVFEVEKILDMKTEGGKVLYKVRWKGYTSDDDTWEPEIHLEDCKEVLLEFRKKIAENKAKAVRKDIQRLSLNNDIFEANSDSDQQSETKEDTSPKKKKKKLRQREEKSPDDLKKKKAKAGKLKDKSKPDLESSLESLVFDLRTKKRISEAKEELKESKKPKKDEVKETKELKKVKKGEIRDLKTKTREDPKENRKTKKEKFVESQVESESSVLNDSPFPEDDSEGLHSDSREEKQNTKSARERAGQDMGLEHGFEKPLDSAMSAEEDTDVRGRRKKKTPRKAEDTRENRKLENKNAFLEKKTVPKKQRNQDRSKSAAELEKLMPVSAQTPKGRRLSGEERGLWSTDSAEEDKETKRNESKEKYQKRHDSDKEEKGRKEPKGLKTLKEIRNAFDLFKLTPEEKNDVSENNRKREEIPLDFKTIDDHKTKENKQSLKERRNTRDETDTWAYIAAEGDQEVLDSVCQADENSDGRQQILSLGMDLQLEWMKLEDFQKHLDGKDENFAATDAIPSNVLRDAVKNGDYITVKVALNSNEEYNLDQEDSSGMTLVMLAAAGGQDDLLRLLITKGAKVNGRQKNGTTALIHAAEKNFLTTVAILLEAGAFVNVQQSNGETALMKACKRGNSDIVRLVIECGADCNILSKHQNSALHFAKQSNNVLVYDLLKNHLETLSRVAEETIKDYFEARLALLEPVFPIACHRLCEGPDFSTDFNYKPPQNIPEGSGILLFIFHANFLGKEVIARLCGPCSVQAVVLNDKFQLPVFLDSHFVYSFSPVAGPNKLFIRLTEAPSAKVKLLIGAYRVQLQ
Sequence of Transient receptor potential cation channel subfamily V member 1 (Homo sapiens) (Q8NER1 whole entry, looked up): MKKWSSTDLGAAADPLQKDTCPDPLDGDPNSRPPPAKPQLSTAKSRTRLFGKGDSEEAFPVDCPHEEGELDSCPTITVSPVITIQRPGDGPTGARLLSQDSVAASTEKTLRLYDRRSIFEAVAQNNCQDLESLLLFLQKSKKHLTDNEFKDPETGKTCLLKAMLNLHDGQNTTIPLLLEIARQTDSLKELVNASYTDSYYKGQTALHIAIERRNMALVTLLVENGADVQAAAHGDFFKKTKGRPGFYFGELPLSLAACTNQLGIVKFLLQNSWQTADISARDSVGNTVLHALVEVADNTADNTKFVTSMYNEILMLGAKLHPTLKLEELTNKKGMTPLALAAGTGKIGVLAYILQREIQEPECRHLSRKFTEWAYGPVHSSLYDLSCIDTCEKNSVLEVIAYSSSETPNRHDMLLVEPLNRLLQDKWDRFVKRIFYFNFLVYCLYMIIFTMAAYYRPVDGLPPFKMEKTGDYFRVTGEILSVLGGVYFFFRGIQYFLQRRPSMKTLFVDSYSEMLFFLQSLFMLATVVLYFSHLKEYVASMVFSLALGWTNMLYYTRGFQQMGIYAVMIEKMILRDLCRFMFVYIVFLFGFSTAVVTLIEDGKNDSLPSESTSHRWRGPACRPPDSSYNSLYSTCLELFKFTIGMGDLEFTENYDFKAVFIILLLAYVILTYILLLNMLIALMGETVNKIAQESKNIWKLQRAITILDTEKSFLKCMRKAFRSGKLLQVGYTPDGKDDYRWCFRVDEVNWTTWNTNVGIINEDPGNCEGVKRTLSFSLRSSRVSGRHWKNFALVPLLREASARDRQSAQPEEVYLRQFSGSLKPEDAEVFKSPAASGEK
Sequence of Ferritin light chain (Equus caballus) (P02791 2-175 limits assumed): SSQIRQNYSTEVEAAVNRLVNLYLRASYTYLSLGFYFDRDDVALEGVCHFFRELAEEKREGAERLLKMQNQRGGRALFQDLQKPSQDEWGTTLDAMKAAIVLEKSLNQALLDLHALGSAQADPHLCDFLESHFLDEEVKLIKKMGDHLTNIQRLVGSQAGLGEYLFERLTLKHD

Cc1cccc(C)c1NC(=O)C[N+](C)(C)C
inactive: Potency [1] | Potency [2] | Potency [3] | Potency [4] | Potency [5] | Potency [6] | Potency [7] | outcome [8] | outcome [9] | Potency [10] | Potency [11] | Potency [12] | Potency [13] | Potency [14] | outcome [15] | outcome [16] | activation [17] -0.0625% | outcome [18] | Potency [19] | Potency [20] | Potency [21]
